Screening results as filed in PubChem.
The sample as a whole holds a higher share of hits than the screen did.
Tb PYK inh – blocks Trypanosoma brucei pyruvate kinase; actives 0.12% (n = 410,000); Potency, µM (doses to about 76.8 µM), most hits filed as inhibitors; AID 624173; TbPYK enzyme, Kinase-Glo Plus ATP luminescence, 45 min; Q57TT1; also: nearly all actives have a fitted effect of over 50% in size
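TbPYK + substrate in 50 mM TEA pH 7.2, 100 mM KCl, 10 mM MgCl2, 0.05% BSA, 0.01% Tween-20; cpd pinned; ADP 130 uM final; 45 min RT; Kinase-Glo Plus 10 min; luminescence endpoint.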
Giardia FBPA inh – inhibitors of Giardia lamblia fructose-1,6-bisphosphate aldolase | Potency, µM (highest dose often 59.6 µM), most hits filed as inhibitors | actives 0.71% (n = 290,000) | A8B2U2 | purified Giardia FBPA; also: nearly all actives have a fitted effect of over 55% in size
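Giardia FBPA (40 nM reagent) was preincubated 10 min at RT with compound (up to 57.5 uM final), then substrate plus GAPDH/TPI/NAD/arsenate coupling system with diaphorase/resazurin was added; resorufin fluorescence (525/598 nm) was read after 20 min.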
LmPK inh – inhibitors of Leishmania mexicana pyruvate kinase; Q27686; Potency, µM (doses to about 57.5 µM), hits mostly inhibitors; actives 0.37% (n = 290,000); purified LmPK, Kinase-Glo ATP luminescence, 1 h
Target sequence (Q27686 whole entry, looked up): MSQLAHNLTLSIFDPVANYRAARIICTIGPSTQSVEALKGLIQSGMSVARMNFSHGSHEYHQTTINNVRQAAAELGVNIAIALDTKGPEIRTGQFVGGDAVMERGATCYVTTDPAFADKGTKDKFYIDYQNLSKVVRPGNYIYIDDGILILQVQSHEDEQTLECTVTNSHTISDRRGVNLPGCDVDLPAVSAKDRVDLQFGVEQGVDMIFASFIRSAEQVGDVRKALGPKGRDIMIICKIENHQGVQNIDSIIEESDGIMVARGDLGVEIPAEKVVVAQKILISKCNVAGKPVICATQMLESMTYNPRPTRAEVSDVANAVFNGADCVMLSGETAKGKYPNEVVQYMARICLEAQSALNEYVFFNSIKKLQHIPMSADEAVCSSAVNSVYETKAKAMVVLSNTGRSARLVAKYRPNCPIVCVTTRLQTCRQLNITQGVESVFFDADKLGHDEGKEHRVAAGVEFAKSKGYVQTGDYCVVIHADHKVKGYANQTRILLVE
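Pyruvate kinase activity monitored as ATP production (luciferase luminescence). Conditions: 0.1 nM enzyme, 0.5 mM PEP, 0.1 mM ADP, 1 h, RT; normalized against uninhibited and no-enzyme wells.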
Shiga inhibitor – blocks Shiga toxin action in Vero cells. inhibition, % at 38.7 µM. Vero cells, Shiga toxin protein synthesis inhibition reporter. actives 9.2% (n = 290,000); in the data active = inhibition mostly above about 28%, no sharp cut-off; inactive = mostly below about 43%
CHX counter – counter-screen hit for Shiga toxin inhibitors, cycloheximide; max response, %; cell reporter, cycloheximide protein synthesis inhibition counterscreen; actives 12% (n = 300,000); in the data active = max response mostly above about 13%, no sharp cut-off; inactive = mostly below about 14%; also: read at 38.3 µM for the half of the compounds with a filed dose
Sm TGR inh – inhibitors of Schistosoma mansoni thioredoxin glutathione reductase; purified TGR, DTNB reduction, TNB absorbance 405 nm; Potency, µM (doses to about 114 µM), usual class: inhibitors; actives 3% (n = 360,000); Q962Y6; AID 485364; also: nearly all actives have a fitted effect of over 60% in size
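Kinetic colorimetric format: TGR-catalysed, NADPH-driven DTNB reduction monitored via TNB absorbance. Enzyme dispensed at 20 nM; compound exposure 15 min at room temperature before reaction start.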
Large screens that a line does not name were inactive. Unless noted, calls follow the shape of the dose curve; as a rule, active = well fitted curve in the direction sought with a large enough effect; inconclusive = small, poorly fitted or top-dose-only effect, or another doubt; inactive = no such curve, though single readings can be large; an effect the other way counts as inactive or inconclusive.

CCCCN(C(=O)c1cc(-c2ccco2)nc2ccccc12)c1c(N)n(CCCC)c(=O)[nH]c1=O	Sm TGR inh 3.5µM (no result: Giardia FBPA inh, LmPK inh, Shiga inhibitor, CHX counter)
CC(=O)Nc1ccc(OCC=C(Cl)Cl)cc1	Shiga inhibitor 25, CHX counter 11
CSCCCNC(=S)Nc1cccc(S(=O)(=O)NC2=NCCC2)c1	Sm TGR inh inconclusive
COc1cc(NC(=S)Nc2ccc3c(c2)OCCO3)cc(OC)c1OC	Shiga inhibitor 69, CHX counter 32
CC(=O)c1cccc(NC(=O)Cc2noc3ccccc23)c1	none (no result: Giardia FBPA inh, LmPK inh, Shiga inhibitor, CHX counter)
COc1ccc(S(=O)(=O)NCc2ccc3c(c2)CCN3C(=O)c2ccc(C)cc2)cc1Cl	none (no result: Giardia FBPA inh, LmPK inh, Shiga inhibitor, CHX counter)
CC1CC1C(=O)Nc1nc(-c2cccs2)c(-c2cccs2)s1 (configuration not stated)	CHX counter 19
CCN(Cc1nc(-c2ccc(OC)c(OC)c2)no1)S(=O)(=O)c1ccc(OC)cc1	none (no result: Giardia FBPA inh, LmPK inh, Shiga inhibitor, CHX counter)
O=c1oc2c(CN3CCOCC3)c(O)c(Cl)cc2c2c1CCCC2	Giardia FBPA inh inconclusive, Sm TGR inh 45µM
COc1ccc(-c2noc(CSCC(=O)Nc3ccc(C)cc3Br)n2)cc1OC	none (no result: Giardia FBPA inh, LmPK inh, Shiga inhibitor, CHX counter)
COc1ccccc1C(O)Cc1nc2ccccc2n1C (configuration not stated)	Shiga inhibitor 108, CHX counter 63
NNC(=O)c1ccc2[nH]c3c(c2c1)CCCC3	none
COc1cccc(CNC(=O)CCc2c(C)c3cc4c(C)coc4c(C)c3oc2=O)c1	none (no result: Giardia FBPA inh, LmPK inh, Shiga inhibitor, CHX counter)
CCCCCCN1C=CC(=C2C(=O)c3ccccc3C2=O)C=C1	LmPK inh inconclusive, Shiga inhibitor 46, CHX counter 37
S=C(Nc1ccc(Cl)c(Cl)c1)N1CCCC1	none
Cc1ccc(S(=O)(=O)Nc2cccc(-c3ccc(N4CCCCCC4)nn3)c2)c(C)c1	Shiga inhibitor 88, CHX counter 42 (no result: Giardia FBPA inh)
Cc1cc2sc3ccccc3c(=O)c2c(C)c1O	Shiga inhibitor 85, CHX counter 71
Cc1nc2ccc(NC(=S)NC(C)C)cc2nc1C	Giardia FBPA inh inconclusive, CHX counter 20
COc1ccc(C(=O)N2C(=S)NC(=O)/C2=C\c2ccc(C)cc2)cc1	CHX counter 22
COc1ccc(C(=O)N/N=C(/C)c2ccc(N3CCCCC3)cc2)cc1	Shiga inhibitor 74, CHX counter 30
Cc1cccc(NC(=O)CSc2nccn2Cc2ccco2)c1	Shiga inhibitor 91, CHX counter 62 (no result: Giardia FBPA inh)
Cc1cc2cc(CN(Cc3ccc4c(c3)OCO4)Cc3nnnn3C3CCCC3)c(=O)[nH]c2cc1C	none
CC(=O)c1cccc(NC(=O)CN2C(=O)c3cccnc3Sc3ccccc32)c1	none (no result: Giardia FBPA inh, LmPK inh, Shiga inhibitor, CHX counter)
O=C(COC(=O)c1ccc(S(=O)(=O)N2CCCCC2)cc1)NCc1ccc(F)cc1	none (no result: Giardia FBPA inh, LmPK inh, Shiga inhibitor, CHX counter)
Cc1occc1C(=O)NNC(=O)C1CCCC1	none
CN(C)C(=S)NC(=NCc1ccc([N+](=O)[O-])cc1)c1ccccc1	none
CCOC(=O)C(=CNNc1cccc(Cl)c1)C(=O)OCC	Sm TGR inh 8.91µM
COc1cccc(C(=O)CN2CCN(S(=O)(=O)c3ccc(Br)cc3)CC2)c1	Sm TGR inh 14µM
Cc1cc(C)nc(NN=CC2=C(N3CCOCC3)/C(=C/c3ccc(Cl)cc3)CC2)n1	none (no result: Giardia FBPA inh, LmPK inh, Shiga inhibitor, CHX counter, Sm TGR inh)
CCc1ccc(-c2cc(C)no2)cc1S(=O)(=O)NCc1ccco1	Shiga inhibitor 42, CHX counter 30, Sm TGR inh inconclusive
CC(C)C[C@H](N)c1nnc(S(=O)(=O)Cc2ccc(F)cc2)o1	CHX counter 42, Sm TGR inh 1µM
COc1ccc(-c2nc(CS(=O)CC(=O)NC3CCCC3)c(C)o2)cc1 (configuration not stated)	Sm TGR inh inconclusive
Cc1cc2oc(=O)cc(CN3CCC(C)CC3)c2c(C)c1Cl	none
CC(C)CCNC(=O)CSc1nc2ccccc2s1	none
CCOc1ccccc1NC(=O)CSc1ncnc2c1oc1ccccc12	CHX counter 23
O=C(NCC(c1ccco1)N1CCOCC1)c1ccc([N+](=O)[O-])cc1 (configuration not stated)	Sm TGR inh 3.98µM
CC1(C)S[C@@H]2[C@H](NC(=O)[C@H](N)c3ccccc3)C(=O)N2[C@H]1C(=O)OC1OC(=O)c2ccccc21 (some centres not stated)	none (no result: Giardia FBPA inh, LmPK inh, Shiga inhibitor, CHX counter)
C=CCc1ccccc1OCc1nc2ccc(C)cc2[nH]1	none (no result: Giardia FBPA inh, LmPK inh, Shiga inhibitor, CHX counter)
CCOC(=O)c1c(C)[nH]c(C(=O)N/N=C\c2ccccc2O)c1C	Shiga inhibitor 35, CHX counter 29
COc1ccc(CN(C)CCc2ccccn2)cc1OC	Giardia FBPA inh 6.3µM
O=C(Cn1nnc(-c2ccc(OCc3ccccc3F)cc2)n1)N1CCOCC1	Shiga inhibitor active, CHX counter 21
Nc1nc2ccc(NC(=O)c3ccco3)cc2s1	Shiga inhibitor 107.0, CHX counter 50.8
Cc1cccc(-c2nc3cc([N+](=O)[O-])ccc3o2)c1	Shiga inhibitor 92, CHX counter 36
Cc1ccc(C[C@@H](NS(=O)(=O)c2ccc(C(=O)O)cc2)C(=O)O)cc1	none (no result: Tb PYK inh, LmPK inh)
Cc1cc2c(cc1S(=O)(=O)N(C)CC(=O)Nc1cccc(C#N)c1)OCC(=O)N2	none (no result: Giardia FBPA inh, LmPK inh, Shiga inhibitor, CHX counter)
CCCCC1CN2C(CCC(C)C2c2ccc(Br)cc2)C(=O)O1 (configuration not stated)	none (no result: Tb PYK inh, LmPK inh, Shiga inhibitor, CHX counter, Sm TGR inh)
COc1ccc2c(=O)c3c(=O)n(Cc4ccccc4)c(C(C)C)nc3oc2c1	none (no result: Giardia FBPA inh, LmPK inh, Shiga inhibitor, CHX counter, Sm TGR inh)
CCOC(=O)c1ccc(N2C(=O)c3cccc4c(C(=O)O)ccc(c34)C2=O)cc1	none (no result: Shiga inhibitor)
CCN(CC)c1ccc(C(=S)NC2CCCCC2)cc1	Shiga inhibitor 76.2, CHX counter 24.4
COc1ccc(OCCCCn2c(-c3ccc(Cl)cc3)nc3ccccc3c2=O)cc1	none (no result: Giardia FBPA inh, LmPK inh, Shiga inhibitor, CHX counter)
Cc1ccc(NC(=O)/C(Cl)=C/c2ccccc2)cc1C	Shiga inhibitor 94.7, CHX counter 45.5
Cc1ccc(NC(=O)COc2ccccc2C=O)cc1Cl	CHX counter 26
Cc1cc(=O)[nH]c(SCCOc2ccc3c(c2)CCC3)n1	none
O=C(Nc1ccccc1C(=O)Nc1ccc2c(c1)OCO2)c1cccs1	CHX counter 17
O=c1[nH]c(=S)n(CCC2=CCCCC2)c(O)c1C=NCc1cccnc1	none (no result: Tb PYK inh)
O=c1[nH]c2cc3c(cc2cc1CN(CCc1ccccc1)Cc1nnnn1C1CCCC1)OCCO3	Giardia FBPA inh inconclusive, Sm TGR inh 45µM (no result: Tb PYK inh)
Cc1nn(-c2cccc(C(F)(F)F)c2)c(Cl)c1/C=N/Nc1cccc(C(=O)O)c1	Shiga inhibitor active, CHX counter 105.8
CC1(C)CC(=O)C2=C(C1)O[C@@]1(c3ccsc3)Cc3cc(C#N)ccc3C2O1	Sm TGR inh inconclusive (no result: Tb PYK inh)
Cc1ccc(/C=C/C(=O)Nc2nc3ccccc3[nH]2)cc1	Shiga inhibitor 35.1, CHX counter 36.7
Cn1c(C2CCCCC2)nc2cc(N)ccc21	none
COc1cc(C)c(CC/C(C)=C/C=C/C(C)=O)c(C)c1C	none (no result: Tb PYK inh, LmPK inh, Shiga inhibitor, CHX counter, Sm TGR inh)
CN(C)S(=O)(=O)Oc1ccc(C(=O)Nc2cccc(Cl)c2)cc1	Shiga inhibitor 89, CHX counter 56 (no result: Sm TGR inh)
